Data reported in PubChem BioAssay (EPA / NIEHS).
The source made the active and inactive calls. How the source made its calls: active means hit-call score of the fitted dose curve at least 0.9, where 1 is the maximum; inactive means score below 0.9.

Experiment: ATG_TGFb_CIS: Attagene CIS-FACTORIAL HepG2 Assay for human Transforming Growth Factor (TGF) (AID 2282967)
Conditions: HepG2 Attagene CIS TGFb reporter, mRNA transcription; actives raise or lower the signal
Protocol: ATG_CIS is a cell-based, multiplexed-readout assay that uses HepG2, a human liver cell line, with measurements taken at 24 hours after chemical dosing in a 24-well plate.ATG_TGFb_CIS is one of 52 assay component(s) measured or calculated from the ATG_CIS assay. It is designed to make measurements of mRNA induction, a form of inducible reporter, as detected with fluorescence intensity signals by Reverse transcription polymerase chain reaction (RT-PCR) and Capillary electrophoresis technology.Data from the assay component ATG_TGFb_CIS was analyzed into 1 assay endpoint. This assay endpoint, ATG_TGFb_CIS, was analyzed with bidirectional fitting relative to DMSO as the negative control and baseline of activity. Using a type of inducible reporter, measures of mRNA for gain or loss-of-signal activity can be used to understand the reporter gene at the transcription factor-level as they relate to the gene TGFB1. Furthermore, this assay endpoint can be referred to as a primary readout, because this assay has produced multiple assay endpoints where this one serves a reporter gene function. To generalize the intended target to other relatable targets, this assay endpoint is annotated to the growth factor intended target family, where the subfamily is transforming growth factor beta.
Human liver HepG2 cells are transiently transfected with multiple reporter transcription units (MRTUs) in 6-well plates using FuGene 6 reagent (Roche; 3 ml FuGene/1 mg DNA). The MRTU constructs are regulated by a cis-regulating element (promoter). […] A major difference between the CIS and TRANS system is that in CIS activities of endogenous TFs are measured, whereas the TRANS assay evaluates changes in activities of exogenous, chimeric NR-Gal4 proteins. […] At the end of 24 hour incubation, total RNA was isolated using TriZol reagent (Invitrogen). The isolated RNA is then reverse-transcribed using oligo(dT) primer and Mo-MLV reverse transcriptase (Invitrogen) with DNAse I (Ambion) treatment for 30 min. The one-tenth of the produced cDNA was amplified by PCR using Taq DNA polymerase (Invitrogen) and two reporter sequence-specific primers. The PCR products were fluorescently labeled by primer extension with 6-arboxyfluorescein (6-FAM) 5'-labeled reporter sequence-specific primer (2 min at 95 C, 20 s at 68 C and 10 min at 72 C) and these products were digested with 5U of HpaI (New England Biolabs) for 2h at 37 C. The fragments were purified using Qiaquick PCR columns (Qiagen), analyzed on an ABI 3130xL genetic analyzer (Applied Biosystems) with peak positions identified by using a set of X-rhodamine (ROX)-labeled MapMarker1000 molecular weight standards (BioVentures). The raw capillary electrophoresis data was processed using Attagraph software (Attagene).

Row | SMILES | outcome
1 | Cc1cc(C)c(C)c(C)c1 | inactive
2 | O=S(=O)(O)c1ccc2cc(O)c(S(=O)(=O)O)cc2c1 | inactive
3 | O=C(O)c1cc2ccccc2nc1C(=O)O | inactive
4 | CCOC(=O)CC(C(C)=O)C(C)=O | inactive
5 | COc1ccc(NC(C)=O)cc1N | inactive
6 | CCCCCCCOC(=O)CCC | inactive
7 | O=c1cc[nH]c(=S)[nH]1 | inactive
8 | C=CC(=O)OCCC(=O)O | inactive
9 | CC1=NN(c2cc(S(=O)(=O)O)ccc2Cl)C(=O)C1N=Nc1ccccc1 (stereo not given) | inactive
10 | Nc1ccc(Cl)cc1Cl | inactive
11 | O=C1CCCC(=O)O1 | inactive
12 | CC(=O)OC1C2(C)CCC(C2)C1(C)C (stereo not given) | inactive
13 | O=C(Nc1ccccc1SSc1ccccc1NC(=O)c1ccccc1)c1ccccc1 | inactive
14 | [Cl][Bi]([Cl])([c]1ccccc1)([c]1ccccc1)[c]1ccccc1 | inactive
15 | COC(=O)C1=C(C)NC(C)=C(C(=O)OCC(C)C)C1c1ccccc1[N+](=O)[O-] (stereo not given) | inactive
16 | CC(C)c1ccc(C#N)cc1 | inactive
17 | CC(C)(C)C(=O)CCc1ccc(Cl)cc1 | inactive
18 | C=C(C)C(=O)OCCO | inactive
19 | COC(=O)c1c(C)cc(O)c(C)c1O | inactive
20 | O=c1[nH]nc(-c2ccc([N+](=O)[O-])o2)o1 | inactive

Row | SMILES | outcome
21 | CC(C)c1ccc2cc(C(C)C)ccc2c1 | inactive
22 | CC(=O)[C@H]1[C@H](C#N)C[C@H]2[C@@H]3CC=C4C[C@@H](O)CC[C@]4(C)[C@H]3CC[C@@]21C | inactive
23 | NC(=O)NNC(N)=O | inactive
24 | N#[N+]c1ccc2c(S(=O)(=O)[O-])cccc2c1O | inactive
25 | O=c1cc(-c2ccccc2)oc2ccccc12 | inactive
26 | CCN(CCC#N)c1ccc(N=Nc2c(Cl)cc([N+](=O)[O-])cc2Cl)cc1 | inactive
27 | Cc1cc(C)c(C)c(O)c1 | inactive
28 | O=C(O)c1cc(Cl)cc([N+](=O)[O-])c1Cl | inactive
29 | CCc1nccnc1C | inactive
30 | Cc1ccc(OC(=O)CC(C)C)cc1 | inactive
31 | CCC(C)C=O (stereo not given) | inactive
32 | CCCCCCCCCCC=CC#N | inactive
33 | O=S(=O)(O)c1cc(S(=O)(=O)O)c2ccc3c(S(=O)(=O)O)cc(S(=O)(=O)O)c4ccc1c2c43 | inactive
34 | COC(F)(F)C(F)(C(F)(F)F)C(F)(F)F | inactive
35 | N[C@H]1C(O)O[C@H](CO)[C@H](O)[C@@H]1O (stereo not given in full) | inactive
36 | Nc1cccc(C(F)(F)F)c1 | inactive
37 | O=C(Nc1ccccc1)c1ccccc1O | inactive
38 | CC(C)=CCC[C@H](C)CCO | inactive
39 | CCCCCCCCCCCCCCCCCC#N | inactive
40 | Cc1cccc(C(=O)O)c1 | inactive
